Experimental data reported in the supplement of paper PMC8699584.
± gives the standard deviation of the averaged measurements.

Tests used:
Molm13 = assay: cell viability relative to DMSO control (bortezomib = 0%); higher = less growth inhibition; details: 10 nM; 72 h
Method in brief: (§1)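 In duplicate runs, a library of 679 approved and investigational compounds in 384-well plates received acute myeloid leukemia cells at 1000 cells per well in 50 µL, with each compound at a single 10 nM dose for 72 h. CellTiter-Glo luminescence, read on an EnVision reader, served as the viability measure. Each plate was normalized by linear regression between DMSO-treated cells (100%) and positive-control-treated cells (0%).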

Mv4-11 = assay: as above; details: 10 nM; 72 h
Method in brief: as §1

**Q.** What does the source list for `COC(=O)c1c2c(c3ccccc3c1O)OC(C)(C)C=C2` [Mollugin]?
**A.** cell viability (Molm13): 98 ± 1.6%; cell viability (Mv4-11): 100 ± 7.8%

**Q.** How did the cell viability (Molm13) turn out when `COc1cc(C(=O)N2CCC(N3CCN(C)CC3)CC2)ccc1Nc1ncc2c(n1)N(C)c1ccccc1C(=O)N2C` was run?
**A.** The cell viability was 97.52 ± 0.43%.

**Q.** What about the cell viability (Mv4-11) of the same compound?
**A.** The cell viability was 104 ± 5.1%.

**Q.** `Cc1nc2ccc(-n3ncc(C(=O)c4cc5ccccc5[nH]4)c3N)cc2[nH]1` was tested. Which cell viability (Molm13) did it give?
**A.** Its cell viability is 114 ± 3.2%.

**Q.** And the cell viability (Mv4-11)?
**A.** Its cell viability is 110 ± 12%.

**Q.** How did the cell viability (Molm13) turn out when `COc1ccc(-c2cc(=O)c3c(O)cc(O)cc3o2)cc1O` [Diosmetin] was run?
**A.** Its cell viability is 93.4 ± 11%.

**Q.** And the cell viability (Mv4-11)?
**A.** Its cell viability is 96.8 ± 6.3%.

**Q.** What does the source list for `Cc1ccc(CNc2ncnc3ccc(-c4ccc(CO)o4)cc23)o1`?
**A.** cell viability (Molm13): 118 ± 2%; cell viability (Mv4-11): 107 ± 12%

**Q.** Which cell viability (Molm13) does the source give for `C=CC(=O)Nc1cc(Nc2nccc(-c3cn(C)c4ccccc34)n2)c(OC)cc1N(C)CCN(C)C` here?
**A.** Its cell viability is 107 ± 17%.

**Q.** What about the cell viability (Mv4-11) of the same compound?
**A.** Its cell viability is 114 ± 3.5%.

**Q.** How did the cell viability (Molm13) turn out when `NC(=O)c1ccc(NC(=O)NCc2cccc(C(=O)Nc3ccc4c(c3)CNCC4)c2)cc1` was run?
**A.** The cell viability was 117 ± 25%.

**Q.** What about the cell viability (Mv4-11) of the same compound?
**A.** The cell viability was 119 ± 19%.

**Q.** `CCN1/C(=C/C(C)=O)Sc2ccc(OC)cc21` was tested. Which cell viability (Molm13) did it give?
**A.** Its cell viability is 106 ± 11%.

**Q.** What about the cell viability (Mv4-11) of the same compound?
**A.** The cell viability was 104 ± 6.5%.

**Q.** Which results are given for `Nc1cccc(-c2cc3c(Oc4cccc(O)c4)ncnc3[nH]2)c1`?
**A.** cell viability (Molm13): 101 ± 14%; cell viability (Mv4-11): 112 ± 13%

**Q.** For `Cc1[nH]c(/C=C2\C(=O)Nc3ccc(S(=O)(=O)N(C)c4cccc(Cl)c4)cc32)c(C)c1C(=O)N1CCN(C)CC1`, which cell viability (Molm13) is on record?
**A.** The cell viability was 104 ± 22%.

**Q.** And the cell viability (Mv4-11)?
**A.** Its cell viability is 107 ± 13%.

**Q.** How did the cell viability (Molm13) turn out when `COc1cc2ncnc(Nc3ccccc3)c2cc1OC` was run?
**A.** The cell viability was 97.1 ± 10%.

**Q.** What about the cell viability (Mv4-11) of the same compound?
**A.** Its cell viability is 107 ± 12%.

**Q.** Which results are given for `Cn1cnc2c(NCc3ccccc3)nc(NCCO)nc21` [Olomoucine]?
**A.** cell viability (Molm13): 106 ± 16%; cell viability (Mv4-11): 104.2 ± 1%

**Q.** What does the source list for `COc1ccc(COc2ccc(Cc3cnc(N)nc3N)cc2OC)cc1`?
**A.** cell viability (Molm13): 110 ± 17%; cell viability (Mv4-11): 123 ± 11%

**Q.** How did the cell viability (Molm13) turn out when `Cc1nc(Nc2cnn(C3CCNCC3)c2)nc2c1N(C)C(=O)c1cc3ccccc3cc1N2C` was run?
**A.** The cell viability was 95.6 ± 2.2%.

**Q.** What about the cell viability (Mv4-11) of the same compound?
**A.** The cell viability was 104.2 ± 0.14%.
